Assay [1] is described as follows: NCI Yeast Anticancer Drug Screen. Data for the rad50 strain (AID 155).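 Note: 0% = growth of vehicle-only cultures of the same strain.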 The settings on record: S. cerevisiae rad50 strain growth inhibition; at 50.0 µM; active compounds read high. The procedure, abridged: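 Readout: growth inhibition relative to vehicle-treated cultures. Compound exposure was carried out in a genetically defined yeast strain deficient in DNA damage repair.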

Assay [2] can be described thus: NCI Yeast Anticancer Drug Screen. Data for the mec2-1 strain (AID 157). The settings on record: S. cerevisiae mec2-1 strain, at 50.0 µM, active compounds read high. The procedure, abridged: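 Growth inhibition is read against vehicle-treated controls after compound exposure of the mec2-1 yeast strain, which is defective in DNA damage repair or cell cycle control.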
Assay [3] in a line: NCI Yeast Anticancer Drug Screen. Data for the sgs1 mgt1 strain (AID 161).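 Note: 0% = growth of cultures given vehicle only.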 The settings on record: S. cerevisiae sgs1 mgt1 strain, at 50.0 µM, active compounds read high. In outline:
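Compounds are added to genetically altered yeast, and growth is compared with cultures given vehicle alone to give percent inhibition.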

Assay [4] in a line: NCI Yeast Anticancer Drug Screen. Data for the cln2 rad14 strain (AID 165).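 Note: 0% = growth equal to vehicle treated cultures.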 The settings on record: S. cerevisiae cln2 rad14 strain, at 50.0 µM, active compounds read high. The procedure, abridged:
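Growth inhibition, relative to vehicle-treated controls, is the read-out. The test organism is a yeast strain with defined genetic alterations, cln2 rad14.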

The nature of assay [5]: NCI Yeast Anticancer Drug Screen. Data for the bub3 strain (AID 167). The settings on record: S. cerevisiae bub3 mutant strain, at 50.0 µM, active compounds read high. In outline:
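Readout: yeast growth inhibition, expressed relative to vehicle-only wells. The test organism is a mutant strain from a panel with lesions in DNA repair or checkpoint genes.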

A short description of assay [6]: NCI Yeast Anticancer Drug Screen. Data for the mlh1 rad18 strain (AID 175). The settings on record: S. cerevisiae mlh1 rad18 strain growth inhibition; at 50.0 µM; active compounds read high. In outline:
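Cells of a genetically altered yeast strain, deficient in DNA damage repair, were treated with compound. Their growth was then compared with that of vehicle-treated cultures to give inhibition.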

Compounds without any hit were thinned out: in the full panel of roughly 79,000, 15% have a hit. Unmarked numbers belong to inactive results. Activity calls are given as the source filed them. Cut-off read from the data, not from the text of the source: active = growth inhibition above about 70%; inactive = the rest.

On to `CC(C)(C)C1CCC2c3c([nH]c4ccccc34)C3C(=O)N(c4ccc(Br)cc4)C(=O)C3C2C1` (stereo not given), for which the growth inhibition in assay [1] was 12.8%; in assay [2] it was 11.8%; in assay [3], 8.05%; in assay [4], -35.6%; in assay [5], 13.8%; in assay [6], 6.15%.

For the molecule `CC(C)(C)NC(=O)CCC(=O)O`, the growth inhibition in assay [1] is -8.65%; in assay [2], -19.4%; in assay [3], -16%; in assay [4] it was -18.2%; in assay [5], -2.3%; in assay [6] it was -7.3%.

As to `COC(=O)C(Cc1ccccc1)NP(=O)(O)OCC1OC(n2cc(I)c(=O)[nH]c2=O)CC1O` (stereo not given), the growth inhibition in assay [1] was -11.8%; in assay [2], -2.65%; in assay [3], -15.2%; in assay [4], -10.5%; in assay [5] it was -10.1%; in assay [6] it was 0.85%.

As to `Cc1cc(CC(N)C(=O)O)ccc1O` (stereo not given), the growth inhibition was -0.65% in assay [1]; 7.05% in assay [2]; -6% in assay [3]; -6.85% in assay [4]; 0.5% in assay [5]; -16.6% in assay [6].

As to `C=C(C)C1CC=C(C)/C(=N\O)C1` (stereo not given), the growth inhibition in assay [1] was -5.15%; in assay [2] it was -9.9%; in assay [3], -17.4%; in assay [4] it was 3.05%; in assay [5] it was 15%; in assay [6], -5.6%.

For the molecule `CN(C)C12CCCCCC1S(=O)(=O)C2` (stereo not given), the growth inhibition in assay [1] is -0.05%; in assay [2], -20.1%; in assay [3] it was 0.85%; in assay [4], -17.6%; in assay [5] it was -22.4%; in assay [6], 3.45%.

As to `O=C(Nc1ccn(C2OC(CO)C(O)C2O)c(=O)n1)Nc1ccn(C2OC(CO)C(O)C2O)c(=O)n1` (stereo not given), the growth inhibition in assay [1] is 22.5%; in assay [2], -17.6%; in assay [3], -4.95%; in assay [4] it was -35.8%; in assay [5] it was -1.2%; in assay [6], 17.6%.

For the molecule `Nc1nc(-c2ccccc2)cc2ccccc12`, the growth inhibition was 0.55% in assay [1]; -12.7% in assay [2]; 1.65% in assay [3]; -18.7% in assay [4]; -13.2% in assay [5]; 18.1% in assay [6].

Regarding `Cc1c(NC=O)c(=O)n(-c2ccccc2)n1C`, the growth inhibition in assay [1] is -10.8%; in assay [2] it was -33%; in assay [3], 32.9%; in assay [4], 3.65%; in assay [5], 14.4%; in assay [6], 33.7%.

Take `COC1(OC)N=C(N)C2(C#N)/C(=N/N(C)C)CC(C)C12C#N` (stereo not given): the growth inhibition was 11.9% in assay [1]; 4.35% in assay [2]; -18.4% in assay [3]; -16.1% in assay [4]; -22.8% in assay [5]; -40.7% in assay [6].

For the molecule `CC(=O)OC1CC2(C)OC(Cc3ccccc32)O1` (stereo not given), the growth inhibition in assay [1] was -37.2%; in assay [2] it was -3.05%; in assay [3] it was -58.6%; in assay [4] it was 4.4%; in assay [5] it was -23.1%; in assay [6], -43.5%.

Take `O=c1ccc2c(-c3ccccc3O)c3ccc(O)cc3oc-2c1`: the growth inhibition in assay [1] was 91.8% (active); in assay [2], 78.4% (active); in assay [3], 85% (active); in assay [4] it was 86.9% (active); in assay [5], 88.5% (active); in assay [6], 95.5% (active).

As to `N#CC(c1ccccc1)C(c1ccccc1)c1cccc2ccccc12` (stereo not given), the growth inhibition is 12.2% in assay [1]; 12.3% in assay [2]; 5.7% in assay [3]; -6.85% in assay [4]; -3.3% in assay [5]; 15.6% in assay [6].

Consider `COc1cc(C2C(C(=O)NCc3ccccc3)=C(C)NC(C)=C2C(=O)NCc2ccccc2)ccc1O`, for which the growth inhibition in assay [1] is -27.1%; in assay [2], -11.1%; in assay [3] it was -23.9%; in assay [4], -3.9%; in assay [5], -7%; in assay [6], -21.2%.

As to `O=Cc1ccc(O)cn1`, the growth inhibition was -0.65% in assay [1]; 6.25% in assay [2]; -4.4% in assay [3]; -11.9% in assay [4]; 1.75% in assay [5]; -0.75% in assay [6].

Turning to `Nc1nnnn1NC(=O)c1ccccc1`, the growth inhibition in assay [1] is -2.1%; in assay [2] it was -6.8%; in assay [3], -5.35%; in assay [4], -11.5%; in assay [5] it was -6%; in assay [6], -11.3%.

Regarding `C=CCOC(OCC=C)C(C)C`, the growth inhibition is -0.5% in assay [1]; -12.2% in assay [2]; -13.9% in assay [3]; -3.4% in assay [4]; -23.4% in assay [5]; -3.4% in assay [6].

For `CCn1cc(C(=O)CCP(=O)(OC)OC)c2ccccc21`, the growth inhibition was 7.5% in assay [1]; -22.2% in assay [2]; 3.6% in assay [3]; -12.8% in assay [4]; 5.15% in assay [5]; -0.25% in assay [6].

With `CC(=O)NNC(=S)N/C=C(/C(=O)c1ccccc1)c1ccccc1`, the growth inhibition was -22.7% in assay [1]; -9.45% in assay [2]; -16.7% in assay [3]; 3.75% in assay [4]; -16.4% in assay [5]; -6.9% in assay [6].

On to `c1ccc2c(c1)n1nnnc1c1nnnn21`, for which the growth inhibition in assay [1] is 34.6%; in assay [2], -10.4%; in assay [3], 20.1%; in assay [4] it was 23.7%; in assay [5], 4.85%; in assay [6], 24.4%.

Source of the values: PubChem BioAssay (NCI).
